Hit rate of the full screen: of about 39,000 compounds, about 3,300 (8.5%) were called active. Many of the other results were omitted from the sample, so actives are more common in it than they were.
What follows are compounds tested on HepG2 (assay: cytotoxicity call (relative viability < 0.9)). Details: 10 µM.
`C[C@@H]1CCCCO[C@@H](CN(C)C)[C@@H](C)CN([C@H](C)CO)C(=O)c2cc(NS(=O)(=O)c3cn(C)cn3)ccc2O1` was tested, and the cytotoxicity call was “inactive”.
With `Cc1noc(C)c1NC(=O)N(C)C[C@H]1Oc2c(NC(=O)c3ccc(-c4nccs4)cc3)cccc2C(=O)N([C@@H](C)CO)C[C@H]1C` the cytotoxicity call was “inactive”.
For `CO[C@@H]1[C@H](O[P@@](=O)(OC[C@H]2O[C@@H](n3cnc4c(N)ncnc43)C[C@@H]2O)SCOC(=O)OC(C)C)[C@@H](CO)O[C@H]1n1ccc(=O)[nH]c1=O`, the cytotoxicity call was “inactive”.
For `C[C@H](CO)N1C[C@H](C)[C@H](CN(C)S(=O)(=O)c2ccc(Cl)cc2)OCc2ccccc2-c2c(n(C)c3ccccc23)C1=O`, the cytotoxicity call was “active”.
In the case of `CC(C)NC(=O)Nc1ccc2c(c1)CC(=O)N([C@H](C)CO)C[C@H](C)[C@H](CN(C)Cc1ccc3c(c1)OCO3)O2`, the cytotoxicity call is reported as “inactive”.
With `Cc1noc(C)c1NC(=O)Nc1cccc2c1O[C@H](CN(C)C(=O)Nc1cccc3ccccc13)[C@H](C)CN([C@H](C)CO)C2=O` the cytotoxicity call was “inactive”.
In the case of `COc1ccc([Si](C)(C)[C@H]2[C@H](CC(=O)N(CCO)Cc3ccccc3)O[C@@]3(C(=O)N(C)c4c(Br)cc(C)cc43)[C@@H]2C)cc1`, the cytotoxicity call is reported as “active”.
In the case of `C[C@@H]1CN([C@@H](C)CO)C(=O)c2cc(NC(=O)Nc3ccc(C(F)(F)F)cc3)ccc2O[C@@H](C)CCCCO[C@H]1CN(C)S(=O)(=O)c1ccccc1`, the cytotoxicity call is reported as “inactive”.
`C[C@@H]1CCCCO[C@@H](CN(C)Cc2ccc(C(=O)O)cc2)[C@H](C)CN([C@@H](C)CO)C(=O)c2cc(NS(=O)(=O)c3ccc(F)cc3)ccc2O1` was tested, and the cytotoxicity call was “inactive”.
For `C[C@@H]1CN([C@H](C)CO)C(=O)Cc2cc(NC(=O)NC3CCCCC3)ccc2O[C@@H]1CN(C)S(C)(=O)=O`, the cytotoxicity call was “active”.
In the case of `COc1cc(OC)c2c(c1)OC(c1ccccc1)CC2=O` (configuration not stated), the cytotoxicity call is reported as “inactive”.
In the case of `O=C(C[C@H]1C=C[C@@H](NC(=O)c2ccc(F)cc2)[C@H](CO)O1)NCc1ccncn1`, the cytotoxicity call is reported as “inactive”.
For `COCCOC(=O)N1C(=O)[C@@]2(c3cc(C#Cc4ccc(OC)cc4)ccc31)[C@H](c1ccccc1OCCO)N1[C@H](c3ccccc3)[C@H](c3ccccc3)OC(=O)[C@H]1[C@@H]2C(=O)NC[C@H](O)c1ccccc1`, the cytotoxicity call was “inactive”.
`C[C@@H]1CCCCO[C@H](CN(C)Cc2ccccc2)[C@H](C)CN([C@H](C)CO)C(=O)c2cc(NC(=O)Nc3cccc4ccccc34)ccc2O1` was tested, and the cytotoxicity call was “active”.
With `C=CCOC(=O)[C@@H]1[C@H]2C(=O)O[C@H](c3ccccc3)[C@H](c3ccccc3)N2[C@H](c2ccc(OCCOC(=O)[C@@H]3C[C@@H]4C(=O)NCC(=O)N4[C@@H]3c3cccc(OCCO)c3)cc2)[C@@]12C(=O)Nc1ccccc12` the cytotoxicity call was “inactive”.
For `C[C@@H]1CN([C@@H](C)CO)C(=O)Cc2cc(NC(=O)Cc3ccccc3)ccc2O[C@H]1CN(C)Cc1ccc(Oc2ccccc2)cc1`, the cytotoxicity call was “inactive”.
With `COc1ccc([Si](C)(C)[C@@H]2[C@@H](CCO)O[C@]3(C(=O)N(Cc4ccc(N5CCCCC5=O)cc4)c4ccccc43)[C@H]2C)cc1` the cytotoxicity call was “inactive”.
For `C[C@@H]1CN([C@@H](C)CO)C(=O)c2cc(NC(=O)Nc3ccccc3)ccc2O[C@@H](C)CCCCO[C@@H]1CN(C)C(=O)Nc1cccc2ccccc12`, the cytotoxicity call was “inactive”.
For `C[C@H]1CN([C@@H](C)CO)C(=O)c2cccc(NC(=O)Nc3ccc(C(F)(F)F)cc3)c2O[C@@H]1CN(C)Cc1ccc(C(F)(F)F)cc1`, the cytotoxicity call was “active”.
In the case of `COc1ccc(NC(=O)N(C)C[C@H]2Oc3ccc(NC(=O)CCCCCC(=O)Nc4ccccc4N)cc3CC(=O)N([C@@H](C)CO)C[C@@H]2C)cc1`, the cytotoxicity call is reported as “inactive”.
`CC(CN(C)C)CN1c2ccccc2CCc2ccccc21.O=C(O)C=CC(=O)O` (configuration not stated) was tested, and the cytotoxicity call was “active”.
For `C[C@H](NC(=O)[C@@H]1CCCC[C@H]1C(=O)O)c1ccccc1.C[C@H](NC(=O)[C@H]1CCCC[C@H]1C(=O)O)c1ccccc1`, the cytotoxicity call was “inactive”.
In the case of `C[C@@H]1CN([C@@H](C)CO)C(=O)c2cc(NS(=O)(=O)c3ccc(F)cc3)ccc2O[C@@H]1CN(C)Cc1ccc(Cl)c(Cl)c1`, the cytotoxicity call is reported as “inactive”.
`O=C(C[C@@H]1CC[C@H]2[C@@H](COC[C@H](O)CN2S(=O)(=O)c2cccc(F)c2)O1)NCCCN1CCOCC1` was tested, and the cytotoxicity call was “inactive”.
In the case of `C[C@@H]1CN([C@@H](C)CO)C(=O)c2cccc(NC(=O)Nc3ccccc3)c2O[C@@H]1CN(C)Cc1ccc(C(F)(F)F)cc1`, the cytotoxicity call is reported as “inactive”.
`C[C@@H]1CCCCO[C@H](CN(C)Cc2ccc3c(c2)OCO3)[C@@H](C)CN([C@@H](C)CO)C(=O)c2cc(NS(=O)(=O)c3ccccc3)ccc2O1` was tested, and the cytotoxicity call was “inactive”.
`COc1ccc(S(=O)(=O)N(C)C[C@@H]2Oc3c(NC(=O)Nc4cccc5ccccc45)cccc3C(=O)N([C@@H](C)CO)C[C@H]2C)cc1F` was tested, and the cytotoxicity call was “inactive”.
With `COc1ccc(S(=O)(=O)N(C)C[C@@H]2Oc3c(NC(=O)c4ccncc4)cccc3C(=O)N([C@H](C)CO)C[C@H]2C)cc1` the cytotoxicity call was “inactive”.
With `C[C@@H]1CN([C@H](C)CO)C(=O)c2cc(NC(=O)Nc3ccc4c(c3)OCO4)ccc2O[C@@H](C)CCCCO[C@H]1CN(C)Cc1ccc2c(c1)OCO2` the cytotoxicity call was “inactive”.
`COc1ccc(NC(=O)Nc2ccc3c(c2)CC(=O)N([C@@H](C)CO)C[C@H](C)[C@@H](CN(C)CC2CCCCC2)O3)cc1` was tested, and the cytotoxicity call was “inactive”.
`C[C@H]1CN([C@@H](C)CO)C(=O)c2ccccc2-c2ccccc2CO[C@H]1CN(C)Cc1ccc(-c2ccccc2)cc1` was tested, and the cytotoxicity call was “inactive”.
With `C[C@@H]1CCCCO[C@H](CN(C)C(=O)Nc2cccc3ccccc23)[C@@H](C)CN([C@@H](C)CO)C(=O)c2cc(NS(=O)(=O)c3ccccc3)ccc2O1` the cytotoxicity call was “inactive”.
With `CO[C@H]1CN(C)C(=O)c2ccc(NS(C)(=O)=O)cc2OC[C@@H](C)N(C(=O)C2CCCCC2)C[C@@H]1C` the cytotoxicity call was “inactive”.
For `COC(=O)c1cc(-c2ccccc2)c(=O)n2c1N(C)[C@@]1(COCc3ccc(OC)cc3)Oc3ccccc3[C@@H]2[C@H]1CO[Si](C)(C)C(C)(C)C`, the cytotoxicity call was “inactive”.
With `Cc1noc(C)c1NC(=O)Nc1ccc2c(c1)C(=O)N([C@@H](C)CO)C[C@H](C)[C@@H](CN(C)S(=O)(=O)c1cccs1)OCCCC[C@H](C)O2` the cytotoxicity call was “inactive”.
For `O=C(C[C@H]1C[C@@H]2c3cc(NS(=O)(=O)c4ccccc4)ccc3O[C@@H]2[C@@H](CO)O1)NC1CCCCC1`, the cytotoxicity call was “inactive”.
With `Cc1cc(C(=O)c2cc3cc(Cl)ccc3o2)ccc1Cl` the cytotoxicity call was “inactive”.
With `C[C@@H]1CN([C@H](C)CO)C(=O)c2cc(NC(=O)Nc3cccc4ccccc34)ccc2O[C@@H]1CN(C)S(=O)(=O)c1ccc(F)cc1` the cytotoxicity call was “inactive”.
With `CCn1nnnc1NCc1cccn1C` the cytotoxicity call was “inactive”.
For `COc1ccc(S(=O)(=O)N(C)C[C@H]2OCCCC[C@H](C)Oc3ccc(NC(=O)Nc4ccccc4)cc3C(=O)N([C@H](C)CO)C[C@@H]2C)cc1`, the cytotoxicity call was “inactive”.
`Cc1ccc(S(=O)(=O)Nc2ccc3c(c2)C(=O)N([C@@H](C)CO)C[C@H](C)[C@@H](CN(C)C(=O)C2CCCCC2)OCCCC[C@@H](C)O3)cc1` was tested, and the cytotoxicity call was “active”.
In the case of `C[C@@H](O)C#Cc1ccc2c(c1)O[C@H](CN(C)C(=O)c1ccncc1)[C@@H](C)CN([C@@H](C)CO)S2(=O)=O`, the cytotoxicity call is reported as “inactive”.
With `C[C@@H]1CCCCO[C@@H](CN(C)CC2CCCCC2)[C@H](C)CN([C@H](C)CO)C(=O)c2cc(NC(=O)Nc3ccc(F)cc3)ccc2O1` the cytotoxicity call was “active”.
`CC(C)(C)[C@H]1CCc2c(sc3nc(-c4ccccc4)cn23)C1` was tested, and the cytotoxicity call was “inactive”.
For `CC(C)NC(=O)N(C)C[C@@H]1Oc2cc(-c3ccccc3F)ccc2S(=O)(=O)N([C@H](C)CO)C[C@@H]1C`, the cytotoxicity call was “inactive”.
`C[C@H]1CN([C@@H](C)CO)C(=O)Cc2cc(NC(=O)Nc3ccc(C(F)(F)F)cc3)ccc2O[C@@H]1CN(C)C(=O)Nc1ccccc1` was tested, and the cytotoxicity call was “inactive”.
With `C[C@@H]1CCCCO[C@H](CN(C)Cc2ccc(C(F)(F)F)cc2)[C@H](C)CN([C@@H](C)CO)C(=O)c2cc(NS(=O)(=O)c3cccs3)ccc2O1` the cytotoxicity call was “active”.
`Nc1ccc(-n2cc(CCC(=O)NO)nn2)cc1` was tested, and the cytotoxicity call was “inactive”.
In the case of `Nc1ncnc2c1ncn2[C@H]1C[C@H](O)[C@@H](CO)O1`, the cytotoxicity call is reported as “inactive”.
`O=C(Cn1ccc([N+](=O)[O-])n1)N1CCOCC1` was tested, and the cytotoxicity call was “inactive”.
`CNC1CCC(c2ccc(Cl)c(Cl)c2)c2ccccc21.Cl` (configuration not stated) was tested, and the cytotoxicity call was “active”.
With `Cn1cnc(CCNC(=O)C[C@H]2CC[C@@H]3[C@H](COC[C@@H](O)CN3C(=O)Nc3ccc(Cl)cc3)O2)c1` the cytotoxicity call was “inactive”.
`Cc1ccc(S(=O)(=O)Nc2ccc3c(c2)C(=O)N([C@H](C)CO)C[C@@H](C)[C@H](CN(C)C(=O)C2CCCCC2)OCCCC[C@@H](C)O3)cc1` was tested, and the cytotoxicity call was “inactive”.
`N[C@@H]1CC[C@@H](CCn2cc(-c3ccccn3)nn2)O[C@H]1CO` was tested, and the cytotoxicity call was “inactive”.
`O=C(C[C@H]1CC[C@H]2[C@@H](COC[C@H](O)CN2C(=O)Nc2ccc(Cl)c(Cl)c2)O1)NCc1ccc(Cl)c(Cl)c1` was tested, and the cytotoxicity call was “inactive”.
With `CC[C@H](C#CCN1CCOCC1)OC(C)=O` the cytotoxicity call was “inactive”.
With `COc1ccc(C#Cc2ccc3c(c2)O[C@H](CN(C)S(=O)(=O)c2ccccc2F)[C@@H](C)CN([C@@H](C)CO)S3(=O)=O)cc1` the cytotoxicity call was “inactive”.
For `COc1ccc(S(=O)(=O)Nc2cccc3c2O[C@H](CN(C)C(=O)NC(C)C)[C@H](C)CN([C@@H](C)CO)C3=O)cc1`, the cytotoxicity call was “inactive”.
With `COc1ccc([Si](C)(C)[C@@H]2[C@@H](CCO)O[C@]3(C(=O)N(Cc4cccc(N5C(=O)c6ccccc6Oc6ccccc65)c4)c4ccccc43)[C@H]2C)cc1` the cytotoxicity call was “active”.
`C=CCOC(=O)[C@@H]1[C@H]2C(=O)O[C@H](c3ccccc3)[C@H](c3ccccc3)N2[C@H](c2ccc(OCCOC(=O)[C@H]3C[C@H]4C(=O)N5CCC[C@H]5C(=O)N4[C@H]3c3cccc(OCCO)c3)cc2)[C@@]12C(=O)Nc1ccc(I)cc12` was tested, and the cytotoxicity call was “inactive”.
In the case of `Cc1noc(C)c1S(=O)(=O)N(C)C[C@@H]1Oc2ccc(NS(C)(=O)=O)cc2C(=O)N([C@@H](C)CO)C[C@@H]1C`, the cytotoxicity call is reported as “inactive”.
For `Cc1ccc(S(=O)(=O)Nc2cccc3c2O[C@H](CN(C)Cc2ccc(Oc4ccccc4)cc2)[C@@H](C)CN([C@@H](C)CO)C3=O)cc1`, the cytotoxicity call was “inactive”.
`C[C@H](CO)N1C[C@H](C)[C@H](CN(C)C(=O)c2ccc(N3CCN(C)CC3)cc2)OCc2cnnn2CCCC1=O` was tested, and the cytotoxicity call was “inactive”.
In the case of `C[C@H]1CN([C@@H](C)CO)C(=O)c2cc(NC(=O)Nc3cccc4ccccc34)ccc2O[C@@H]1CN(C)C(=O)Nc1ccc(F)cc1`, the cytotoxicity call is reported as “inactive”.
In the case of `C[C@@H]1CCCCO[C@@H](CN(C)C(=O)Nc2cccc3ccccc23)[C@@H](C)CN([C@H](C)CO)C(=O)c2cc(NC(=O)Nc3ccc(C(F)(F)F)cc3)ccc2O1`, the cytotoxicity call is reported as “inactive”.
In the case of `CC(=O)N1[C@H](CNC(=O)CN2CCOCC2)[C@@H](c2ccccc2)[C@@H]1CO`, the cytotoxicity call is reported as “inactive”.
For `C[C@@H]1CN([C@H](C)CO)C(=O)Cc2cc(NS(=O)(=O)c3ccc(F)cc3)ccc2O[C@H]1CN(C)C(=O)Nc1cccc2ccccc12`, the cytotoxicity call was “inactive”.

Source: the antibiotic and cytotoxicity screens of Wong et al. (2023)
